Test results from PubChem BioAssay (NCI).
Several values for one entry are separate records, joined by “and”; a condition that tells them apart may be missing. Equal entries are not always repeated. Compounds without any hit were thinned out: in the full panel of roughly 83,000, 20% have a hit.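 Interpretation: 100, growth as untreated; towards 0, rising growth inhibition; 0, no net growth; 0 to -100, cell death. Compounds scoring below 10 were considered active.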

Columns and labels:
Experiment in all cases: NCI-60 one-dose screen, 48 h (100 = growth as untreated, 0 = no growth, -100 = all killed)
Conditions in all cases: 10 µM unless noted
HCT-15 colon = test system: HCT-15 colon
HT29 colon = test system: HT29 colon
SNB-75 CNS = test system: SNB-75 CNS
SNB-19 CNS = test system: SNB-19 CNS
U251 CNS = test system: U251 CNS
PC-3 prostate = test system: PC-3 prostate
SK-MEL-5 melanoma = test system: SK-MEL-5 melanoma
UACC-62 melanoma = test system: UACC-62 melanoma
LOX IMVI melanoma = test system: LOX IMVI melanoma
SK-MEL-28 melanoma = test system: SK-MEL-28 melanoma

Measured: growth

O=C(c1ccc(Cl)cc1)C1C(c2ccccc2)C1[N+](=O)[O-] (stereo not given)
inactive: HCT-15 colon 102% | HT29 colon 97.2% | SNB-75 CNS 106% | SNB-19 CNS 97.1% | U251 CNS 89.9% | PC-3 prostate 90.5% | SK-MEL-5 melanoma 96.9% | UACC-62 melanoma 91.1% | LOX IMVI melanoma 95.2% | SK-MEL-28 melanoma 111%

N#Cc1c[nH]n2ccnc12
inactive: HCT-15 colon 104% | HT29 colon 91.2% | SNB-75 CNS 103% | SNB-19 CNS 108% | U251 CNS 92.4% | PC-3 prostate 97.9% | SK-MEL-5 melanoma 115% | UACC-62 melanoma 106% | LOX IMVI melanoma 96.1% | SK-MEL-28 melanoma 107%

CSc1nc(N)c(N)c(N)n1
inactive: HCT-15 colon 111% | HT29 colon 88.8% | SNB-75 CNS 97.5% | SNB-19 CNS 100% | U251 CNS 95.8% | PC-3 prostate 71.4% | SK-MEL-5 melanoma 101% | UACC-62 melanoma 101% | LOX IMVI melanoma 101% | SK-MEL-28 melanoma 113%

CN1C2C=CC(=O)C1C1C(=O)N(c3ccccc3)C(=O)C12 (stereo not given)
inactive: HCT-15 colon 42% | HT29 colon 48.8% | SNB-75 CNS 92.6% | SNB-19 CNS 95.7% | U251 CNS 62.1% | PC-3 prostate 54.8% | SK-MEL-5 melanoma 92% | UACC-62 melanoma 84.3% | LOX IMVI melanoma 38.7% | SK-MEL-28 melanoma 95.4%

Cc1cc(O)c(C(C)C)cc1N=O
inactive: HCT-15 colon 94.3% and 98.9% | HT29 colon 114% and 94.1% | SNB-75 CNS 96.7% | SNB-19 CNS 96.1% and 99.4% | U251 CNS 97.6% | PC-3 prostate 109% and 97.6% | SK-MEL-5 melanoma 99.6% and 104% | UACC-62 melanoma 99.7% and 103% | LOX IMVI melanoma 88.5% and 99.5% | SK-MEL-28 melanoma 110% and 113%

C=CCN1C(=O)c2ccccc2C1=O
inactive: HCT-15 colon 109% | HT29 colon 122% | SNB-75 CNS 95.9% | SNB-19 CNS 98.1% | U251 CNS 101% | PC-3 prostate 96.6% | SK-MEL-5 melanoma 101% | UACC-62 melanoma 90.8% | LOX IMVI melanoma 94.7% | SK-MEL-28 melanoma 108%

COc1ccc(CCn2cnn3c(=O)c4ccccc4nc3c2=O)cc1OC
inactive: HCT-15 colon 104% and 109% | HT29 colon 106% and 104% | SNB-75 CNS 103% and 135% | SNB-19 CNS 104% and 96.6% | U251 CNS 101% and 104% | PC-3 prostate 102% and 98.7% | SK-MEL-5 melanoma 101% and 97% | UACC-62 melanoma 111% and 102% | LOX IMVI melanoma 98% | SK-MEL-28 melanoma 109% and 125%

N#CC1c2ccccc2C=CN1C(=O)c1ccccc1 (stereo not given)
inactive: HCT-15 colon 111% and 104% | HT29 colon 112% and 107% | SNB-75 CNS 92.1% and 98% | SNB-19 CNS 103% and 109% | U251 CNS 101% and 97.5% | PC-3 prostate 92.4% and 146% | SK-MEL-5 melanoma 97.1% and 107% | UACC-62 melanoma 97.4% and 83.7% | LOX IMVI melanoma 102% and 94.8% | SK-MEL-28 melanoma 103% and 122%

NNc1ncnc2cccc(Cl)c12
inactive: HCT-15 colon 97.8% | HT29 colon 95% | SNB-75 CNS 101% | SNB-19 CNS 103% | U251 CNS 95.4% | PC-3 prostate 93.3% | SK-MEL-5 melanoma 91% | UACC-62 melanoma 92% | LOX IMVI melanoma 94.6% | SK-MEL-28 melanoma 103%

N#Cc1c(N)nc2c(c(-c3ccc(Cl)cc3)nn2-c2ccccc2)c1C#N
inactive: HCT-15 colon 98.6% [100 µM] | HT29 colon 106% [100 µM] | SNB-75 CNS 104% [100 µM] | SNB-19 CNS 99.6% [100 µM] | U251 CNS 92.8% [100 µM] | PC-3 prostate 98.6% [100 µM] | SK-MEL-5 melanoma 103% [100 µM] | UACC-62 melanoma 97.9% [100 µM] | LOX IMVI melanoma 96.6% [100 µM] | SK-MEL-28 melanoma 114% [100 µM]

COc1cc(NCCCCCNC(C)C)c2ncccc2c1
inactive: HCT-15 colon 96.7% and 96.6% | HT29 colon 85.9% and 67.1% | SNB-75 CNS 84.2% and 73.7% | SNB-19 CNS 96.1% and 81.2% | U251 CNS 94.8% and 85.9% | PC-3 prostate 86.3% and 89.1% | SK-MEL-5 melanoma 98.4% and 99% | UACC-62 melanoma 83.7% | LOX IMVI melanoma 87.3% and 82.5% | SK-MEL-28 melanoma 98.5% and 98.7%
